# According to the supplement of paper PMC12350171:
# Structures can show the parent of a compound that is named as a salt.
# Tested on: Haemophilus parainfluenzae
# Assay: growth AUC normalised to DMSO control (fraction of control); higher = less growth inhibition, active = hit call of the paper
# Conditions: 20 µM;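 active = AUC significantly below DMSO controls by Student t-fit with adjusted P under 0.01; inactive = not significantly reduced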
# Outline: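 Three biological replicates were carried out, with OD578 read hourly for 24 h. Before inoculation at a starting OD578 of 0.01, pathogens were passaged anaerobically twice; plates were pre-reduced mGAM containing 20 μM compound and 1% DMSO, sealed with breathable membranes, and the Haemophilus parainfluenzae medium carried added hemin and NAD. Area under each growth curve was calculated by the trapezoidal rule up to the exponential-to-stationary transition and normalised to DMSO controls on the same plate.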
row,SMILES,growth AUC normalised to DMSO control
1,O=C(O)COC(=O)Cc1ccccc1Nc1c(Cl)cccc1Cl [Aceclofenac],1.01 (inactive)
2,Cc1ncc([N+](=O)[O-])n1CCO [Metronidazole],0.906 (inactive)
3,Nc1ccc(S(N)(=O)=O)cc1 [Sulfanilamide],0.997 (inactive)
4,CC1=C(C(=O)O)N2C(=O)[C@@H](NC(=O)[C@H](N)c3ccc(O)cc3)[C@H]2SC1 [Cefadroxil],0.949 (inactive)
5,CC(C)(C)NC(=O)[C@@H]1C[C@@H]2CCCC[C@@H]2CN1C[C@@H](O)[C@H](Cc1ccccc1)NC(=O)[C@H](CC(N)=O)NC(=O)c1ccc2ccccc2n1 [Saquinavir mesylate],1.63 (inactive)
6,Cc1onc(-c2c(F)cccc2Cl)c1C(=O)N[C@@H]1C(=O)N2[C@@H]1SC(C)(C)[C@@H]2C(=O)O [Flucloxacillin sodium],0.944 (inactive)
7,NC(=O)N1c2ccccc2CC(=O)c2ccccc21 [Oxcarbazepine],0.954 (inactive)
8,Cn1c(=O)c2c(ncn2CCO)n(C)c1=O [Etofylline],1.02 (inactive)
9,Clc1ccc(C(Cn2ccnc2)OCc2c(Cl)cccc2Cl)c(Cl)c1 (stereo not drawn) [Isoconazole],0.972 (inactive)
10,Cc1ccccc1OCC(O)CO (stereo not drawn) [Mephenesin],0.93 (inactive)
11,C[C@]12CCC(=O)C=C1C=C[C@@H]1[C@@H]2CC[C@@]2(C)[C@H]1CC[C@@]21CCC(=O)O1 [Canrenone],1 (inactive)
12,Cc1cnc(NC(=O)C2=C(O)c3ccccc3S(=O)(=O)N2C)s1 [Meloxicam],0.968 (inactive)
13,CN(CCCCCCCCCCN(C)C(=O)Oc1cccc([N+](C)(C)C)c1)C(=O)Oc1cccc([N+](C)(C)C)c1 [Demecarium bromide],0.923 (inactive)
14,CC(=O)Oc1cc(C(C)C)c(OCCN(C)C)cc1C [Moxisylyte hydrochoride],0.995 (inactive)
15,CCN[C@H]1C[C@H](C)S(=O)(=O)c2sc(S(N)(=O)=O)cc21 [Dorzolamide hydrochloride],1.03 (inactive)
16,CN(C)CCOC1=Cc2ccccc2Sc2ccc(Cl)cc21 [Zotepine],0.891 (inactive)
17,NC[C@H]1CC[C@H](C(=O)O)CC1 [Tranexamic acid],1.04 (inactive)

row,SMILES,growth AUC normalised to DMSO control
1,CC(=O)Nc1c(I)c(C(=O)N[C@H]2C(O)O[C@H](CO)[C@@H](O)[C@@H]2O)c(I)c(N(C)C(C)=O)c1I (stereo partly drawn) [Metrizamide],0.984 (inactive)
2,C#CCN(C)Cc1ccccc1 [Pargyline hydrochloride],0.979 (inactive)
3,COc1cc(C(=O)OCCCN2CCCN(CCCOC(=O)c3cc(OC)c(OC)c(OC)c3)CC2)cc(OC)c1OC [Dilazep dihydrochloride],0.97 (inactive)
4,CCCCC1C(=O)N(c2ccccc2)N(c2ccccc2)C1=O [Phenylbutazone],1.02 (inactive)
5,C=C[C@H]1CN2CC[C@H]1C[C@@H]2[C@@H](O)c1ccnc2ccc(OC)cc12 [Quinidine hydrochloride monohydrate],1.01 (inactive)
6,CC(C)(C)NCC(O)COc1cccc2c1CCC(=O)N2 (stereo not drawn) [Carteolol hydrochloride],0.985 (inactive)
7,CNNCc1ccc(C(=O)NC(C)C)cc1 [Procarbazine hydrochloride],0.995 (inactive)
8,CN(C)CCOC(C)(c1ccccc1)c1ccccn1 (stereo not drawn) [Doxylamine succinate],0.989 (inactive)
9,Cc1ccc(C)c(OCCCC(C)(C)C(=O)O)c1 [Gemfibrozil],0.971 (inactive)
10,CC(C)(C)NC[C@H](O)COc1ccccc1C1CCCC1 [Penbutolol sulfate],1.02 (inactive)
11,CCCCNc1ccc(C(=O)OCCN(C)C)cc1 [Tetracaine hydrochloride],1.16 (inactive)
12,Nc1nc2c(ncn2COC(CO)CO)c(=O)[nH]1 [Ganciclovir],0.989 (inactive)
13,CCOc1cc(CC(=O)N[C@@H](CC(C)C)c2ccccc2N2CCCCC2)ccc1C(=O)O [Repaglinide],1.08 (inactive)
14,CC(=O)N1CCN(c2ccc(OCC3COC(Cn4ccnc4)(c4ccc(Cl)cc4Cl)O3)cc2)CC1 (stereo not drawn) [Ketoconazole],1.03 (inactive)
15,CCN(CC)CCNC(=O)c1cc(Br)c(N)cc1OC [Bromopride],1.03 (inactive)
16,CN1C(=O)OC(C)(C)C1=O [Trimethadione],0.975 (inactive)
